Screens: PubChem, National Center for Advancing Translational Sciences (NCATS)
This is a sample that favours compounds with a hit; in the whole collection about 18% have one here.
TDP1 block: inhibitors of human tyrosyl-DNA phosphodiesterase TDP1; recombinant TDP1, AlphaScreen DNA substrate cleavage; Potency, µM (titrated, usually from 130 µM), for the others: at the top dose activity change, negative = inhibition, hits mostly inhibitors; 350,000 tested, 0.28% active; also: potency is read from the fitted curve at half-maximal effect; nearly all actives have a fitted effect of over 40% in size
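Signal: AlphaScreen proximity between streptavidin donor and anti-FITC acceptor beads on intact substrate. Reaction: Tdp1 1 nM, substrate 15 nM final, 5 min RT after 15 min compound preincubation.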
Six1-Eya2 inh: Six1/Eya2 interaction inhibition; AlphaScreen GST-Six1/His-Eya2 binding, biochemical; active compounds read low; 360,000 tested, 0.56% active; Q15475+O00167; activity change, % (test concentration not listed); in the data active = activity change below about -65%; inconclusive = mostly about -30% to -63%
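AlphaScreen luminescence read after one hour at 37 °C in darkness. Pin-transferred compounds met GST-Six1 and His-Eya2 protein (5X stock 250 nM/500 nM) plus glutathione donor and Ni-chelate acceptor beads (5X, 50 ug/mL).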
CtBP-E1A inh: inhibitors of CtBP/E1A interaction. AlphaScreen GST-E1A/His-CtBP binding, 1536-well; active compounds read low. activity change, % (concentration not given with the values). 340,000 tested, 0.49% active. AID 651724; in the data active = activity change below about -65%; inconclusive = mostly about -30% to -63%
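Protein mix (5X: 125 nM each GST-E1A, His-CtBP) was incubated with pinned compound 2 h at 37 deg C in dark, in 50 mM Tris pH 8.0 buffer with 300 mM NaCl. Glutathione donor and nickel acceptor beads followed; AlphaScreen signal read after 1 h.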
TDP1 cell CPT: growth inhibition of DT40 Tdp1-/-;hTDP1 cells with camptothecin (screen for TDP1 inhibitors); chicken DT40 Tdp1-/-;hTDP1 cells + 20 nM CPT, ATP luminescence, 48 h; Potency, µM (top dose mostly 46.2 µM), for inactives: top-dose activity change, negative = growth inhibition, usual class: inhibitors; 420,000 tested, 12% active; AID 686979; also: potency is read from the fitted curve at half-maximal effect; nearly all actives have a fitted effect of over 55% in size
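Chicken DT40 Tdp1-/- cells stably complemented with human TDP1 were seeded at 400 cells/well in medium containing 20 nM camptothecin, exposed to pin-transferred compounds, and grown at 37 °C for at least 48 hr. Viability was read as ATP luminescence.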
IL-1B inflam inh: inflammasome signaling inhibition, IL-1 beta readout; THP-1 LPS/ATP IL-1B secretion, AlphaLISA, 16 h; active compounds read low; 360,000 tested, 4.7% active; AID 743279; activity change, % at 57.5 µM; in the data active = activity change below about -50%; inconclusive = mostly about -30% to -49%
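THP-1 cells pretreated 1 hr with compounds (up to 57.5 uM final), then stimulated with LPS (250 ng/mL final) plus ATP (1.25 mM final); secreted IL-1B measured by AlphaLISA after 16 hr, decreased signal indicating inhibition.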
TDP1 cell noCPT: qHTS for Inhibitors of human tyrosyl-DNA phosphodiesterase 1 (TDP1): qHTS in cells in absence of CPT; Potency, µM (highest dose often 46.2 µM), for the others: top-dose activity change, negative = growth inhibition, actives largely listed as inhibitors; AID 686978, 2013; 420,000 tested, 15% active; DT40 Tdp1-/- hTDP1 cells, no CPT, ATP luminescence, 48 h; also: potency is read from the fitted curve at half-maximal effect; nearly all actives have a fitted effect of over 55% in size
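Compound effects on proliferation are scored in DT40 Tdp1-/-;hTDP1 cells in the absence of CPT. ATP levels (CellTiter-Glo luminescence) are recorded after a ≥48 hr, 37 °C incubation.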
* marks the source's active call; other numbers are inactive results; ? = inconclusive; . = no result shown; [ ] = dose if it differs, or a comment. Unless noted, calls follow the shape of the dose curve; as a rule, active = well fitted curve in the direction sought with a large enough effect; inconclusive = small, poorly fitted or top-dose-only effect, or another doubt; inactive = no such curve, though single readings can be large; an effect the other way counts as inactive or inconclusive. % is scaled to controls: 0 for no effect and ±100 for the full control effect.

SMILES	TDP1 block	Six1-Eya2 inh	CtBP-E1A inh	TDP1 cell CPT	IL-1B inflam inh	TDP1 cell noCPT
CCCCCc1ccc(OCCC[n+]2ccccc2)c(CCCCC)c1	.	16	-1	0.65µM*	-94*	1µM*
O=C(NCc1ccc(OC(F)(F)F)cc1)c1cc(-c2ccccc2)nn1CC1CC(c2cccnc2)=NO1 (stereo not drawn)	.	0	-1	?	-13	?
C[n+]1ccc(/C=C/c2ccc(C=S)cc2)c2ccccc21	.	.	.	4µM*	.	3.2µM*
Cc1ccc(C(=O)N2CCCC(C(=O)c3ccc(Cl)cc3C)C2)cn1 (stereo not drawn)	5%	-3	4	-29%	1	21µM*
CCCNC(=S)N1CCC(C(=O)c2ccc(Cl)cc2)CC1	.	0	4	23µM*	29	?
O=C(NCCCN1CCN(c2ccccc2F)CC1)c1sc2ncccc2c1-n1cccc1	4%	.	.	?	.	21µM*
CN1CCN(c2ncnc3ccc(-c4ccc(C(=O)N(C)C)cc4)cc23)CC1	.	.	.	6%	.	3%
Cc1cccc(C(=O)N(Cc2cccs2)C2CCS(=O)(=O)C2)c1 (stereo not drawn)	2%	1	1	-7%	-8	0%
Nc1ncc(-c2ccccc2)c(-c2ccc(O)cc2O)n1	.	-28	-19	-7%	-92*	?
Cc1ccc(NC(=O)C(C)OC(=O)c2ccc(Cl)nc2)cc1S(=O)(=O)N1CCOCC1 (stereo not drawn)	.	-8	7	-19%	12	-19%
COC(=O)CNC(c1ccccc1Cl)c1cc(Br)ccc1NS(=O)(=O)c1ccc(C)cc1 (stereo not drawn)	3%	-13	-1	?	10	16µM*
CCOc1ccc(NC(=O)CNC(=O)COc2ccccc2)cc1	0%	0	0	0%	-5	-11%
O=C(CCN1C(=O)/C(=C/c2ccccc2)SC1=S)Nc1ccccn1	9%	-7	-14	-14%	11	-13%
COc1ccc(C2CC(=O)c3c([nH]c(C(=O)OC(C)C)c3C)C2)cc1OC (stereo not drawn)	5%	-1	7	23µM*	11	21µM*
O=C(Nc1ccccc1Cl)c1cc(C2CCCCN2C(=O)OCCF)on1 (stereo not drawn)	.	5	10	?	6	?
CCOc1ccc(Nc2nc(N)nc(CSC(=S)N3CCN(c4ccccc4)CC3)n2)cc1	.	-4	-6	15µM*	-1	18µM*
CCNc1nc(NC(C)(C)C)nc(N2CCCC2)n1	-4%[56.1 µM]	0	6	18µM*	27	?
CC1CCN(C(=O)Cn2ncc3c4ccccc4n(C)c3c2=O)CC1	.	4	2	-19%	-2	-23%
CCN(CC)c1ccc(/C=N/n2c(-c3ccccc3Br)n[nH]c2=S)cc1	.	-13	0	?	-67*	18µM*
CCOC(=O)c1c(C)[nH]c(C)c1S(=O)(=O)N1CCN(c2ccccc2OC)CC1	-1%	.	.	-11%	.	-15%
CC(=O)N1CCN(c2ccc(NC(=O)c3ccccc3C)cc2)CC1	.	-4	-4	5%	-7	9%
Cc1cc(N2CCN(c3ccc(F)cc3)CC2)nc2cc(O)ccc12	8%	-20	-2	23µM*	23	15µM*
CN1CCN(c2ccc(NC(=O)c3ccc4c(c3)OCCO4)cc2)CC1	4%	-3	5	-10%	-1	2%
Cc1ccc(CCC(=O)Nc2ccc(N(C)C)cc2)o1	.	-5	-2	16µM*	-6	?
